# SMN2 splice enh = SMN2 splice variant enhancement. HEK293 SMN2-luciferase splicing reporter, luminescence, 30-36 h. Potency, µM (series often up to 46.1 µM), for inactives: at the highest dose activity change, positive = activation, hits mostly activators. hit rate 2.8% among 210,000; further: % of control where 0% means no effect; nearly all actives have a fitted effect of over 55% in size
#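 qHTS luciferase splicing reporter: luminescence rises when SMN2 exon 7 is included in transfected HEK293 cells. Compound exposure lasted 30-36 h at 37C, with 4.5 mM final sodium butyrate as control, followed by a ONE-Glo read.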
# FLuc counter = firefly luciferase modulation, counter-screen for miR-21 project. P08659. purified FLuc, Km substrates, luminescence inhibition. AID 588342. hit rate 6.9% among 360,000. Potency, µM (titrated, usually from 57.5 µM), for inactives: at the top dose activity change, negative = inhibition, most hits filed as inhibitors;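 further: plate controls were vehicle for no effect and reference inhibitor for full effect; nearly all actives have a fitted effect of over 55% in size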
# Target sequence (P08659 whole entry, looked up): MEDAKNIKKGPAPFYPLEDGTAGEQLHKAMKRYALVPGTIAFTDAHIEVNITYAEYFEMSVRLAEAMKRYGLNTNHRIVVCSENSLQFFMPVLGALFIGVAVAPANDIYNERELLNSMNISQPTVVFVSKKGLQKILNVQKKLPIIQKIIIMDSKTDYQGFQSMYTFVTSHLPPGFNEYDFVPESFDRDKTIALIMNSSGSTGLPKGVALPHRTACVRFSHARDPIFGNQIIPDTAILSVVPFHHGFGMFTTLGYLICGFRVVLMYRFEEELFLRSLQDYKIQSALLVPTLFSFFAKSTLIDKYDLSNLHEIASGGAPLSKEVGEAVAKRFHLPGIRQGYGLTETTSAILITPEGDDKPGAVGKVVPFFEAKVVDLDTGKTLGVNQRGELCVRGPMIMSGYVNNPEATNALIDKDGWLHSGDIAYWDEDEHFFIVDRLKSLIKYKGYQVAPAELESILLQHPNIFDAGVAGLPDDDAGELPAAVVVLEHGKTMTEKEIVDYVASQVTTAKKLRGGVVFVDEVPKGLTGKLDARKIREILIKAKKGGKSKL
#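 Biochemical qHTS of compounds, final roughly 60 µM downward over six points, against 10 nM purified firefly luciferase using Km concentrations of substrates (10 uM D-luciferin, 10 uM ATP) in Tris acetate pH 7.5 buffer; luminescence output.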
# ELG1 genotoxic = induces genotoxicity in HEK293T cells with luciferase-tagged ELG1. hit rate 1.3% among 330,000. Potency, µM (series often up to 46 µM), for the others: at the top dose activity change, positive = activation, usual class: activators. HEK293T ELG1-luciferase reporter, luminescence, 16 h; further: % of control where 0% means no effect; nearly all actives have a fitted effect of over 60% in size
#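 After overnight (16 hr) compound treatment at 37 °C, ELG1-luciferase HEK293T cells were lysed with ONE-Glo; luminescence quantified 30 min later at room temperature.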
# p53 reactivator = restores transcriptional activity of mutant p53; AID 504706; hit rate 0.063% among 320,000; H1299 p53-A138V BP100-luciferase reporter, luminescence, 24 h; Potency, µM (highest dose often 92.2 µM), without a hit: at the highest dose activity change, positive = activation, most hits filed as activators; further: % of control where 0% means no effect; nearly all actives have a fitted effect of over 45% in size
#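 H1299 (p53-null), stable ts p53-A138V + BP100-Luc; 1000 cells/well, Opti-MEM/10% FBS; cpd 4 pt, 1:5; 24 h, 37 deg C, 5% CO2; detection reagent 10 min RT; luminescence.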
# NPC1 promoter act = NPC1 promoter activation | hit rate 2.4% among 320,000 | AID 485313 | Potency, µM (series often up to 9.22 µM), for the others: at the highest dose activation, most hits filed as activators | Huh7 NPC1 promoter luciferase reporter, 24 h; further: % of control where 0% means no effect; nearly all actives have a fitted effect of over 60% in size
#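 Luminescence read-out of NPC1 promoter-driven luciferase in stably transfected Huh7 cells; compounds delivered in DMSO and left 24 h at 37C, 5% CO2, qHTS titration format.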
# Rab9 promoter act = Rab9 promoter activation. Huh7 Rab9 promoter-luciferase reporter, luminescence, 24 h. Potency, µM (series often up to 9.22 µM), for the others: at the highest dose activation, negative = inhibition, hits mostly activators. hit rate 2.8% among 320,000; further: % of control where 0% means no effect; nearly all actives have a fitted effect of over 60% in size
#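 Using Huh7 cells stably transfected with Rab9 promoter–luciferase, compounds were incubated 24 h at 37 °C, 5% CO2; luciferase luminescence was read 10 min after reagent addition.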
# * marks the source's active call; other numbers are inactive results; ? = inconclusive; · = no result given. Rows were chosen to be rich in hits. Some 7.4% of all compounds tested hit in one or more screens of this group. The call rests on the fitted dose curve; in most records, active means well fitted curve in the direction sought with a large enough effect; inconclusive means small, poorly fitted or top-dose-only effect, or another doubt; inactive means no such curve, though single readings can be large; an effect the other way counts as inactive or inconclusive. Potency means the concentration at half of the fitted maximal effect.
SMILES,SMN2 splice enh,FLuc counter,ELG1 genotoxic,p53 reactivator,NPC1 promoter act,Rab9 promoter act
CCCCn1cnc2sc(-c3ccccc3)cc2c1=O,24.4%,5.36µM*,?,18.8%,1.41µM*,1.58µM*
CCOC(=O)Cc1csc(NC(=O)c2ccncc2)n1,-27.4%,-2.6%,-6.3%,3.8%,0.3%,-2.7%
Cn1ccnc1SCC(=O)c1cccc(C(F)(F)F)c1,·,16.9µM*,?,?,2.82µM*,3.98µM*
O=C(NCCCc1ccccc1)c1nn(-c2ccccc2)nc1CO,-33.7%,-17.5%,·,·,·,·
Cc1ccc(-c2nc(-c3ccccn3)no2)cc1Cl,·,0.135µM*,?,-13.2%,0.355µM*,0.316µM*
COc1ccccc1NC(=O)C1Cc2ccccc2CN1C(=O)c1ccco1 (centres undefined),·,-1.8%,7.1%,-0.9%,5.6%,0.2%
Cc1ccc(CNc2nc3ccccc3s2)s1,1.26µM*,0.338µM*,?,·,0.355µM*,0.355µM*
Fc1ccc(N=C2NN=C(c3cc(F)ccc3F)CS2)cc1,22.4µM*,23.9µM*,-2.7%,?,11.4%,?
O=C(Nc1ccc2c(c1)OCCO2)c1oc2ccccc2c1NC(=O)C1CC1,?,?,-5.8%,-3.8%,1.1%,17.4%
Cc1ccc(-c2cc(C(=O)NCc3ccc4c(c3)OCO4)[nH]n2)c(O)c1C,-11.6%,19µM*,-0.9%,-3.8%,-1.2%,-1.4%
N/C(=N\OC(=O)c1ccc(Cl)cc1Cl)c1ccccn1,·,0.0953µM*,0.259µM*,-9.4%,0.316µM*,0.112µM*
Cc1ccc(NC(=O)Nc2cc(C)on2)cc1,?,15.1µM*,-6.5%,20.7%,?,?
Cc1cc(C)c(NC(=O)CCCN2C(=O)COc3ccc(C)cc32)c(C)c1,3.0%,-7.9%,·,·,·,·
CN(C)c1ccc(/C=C2\SC(=S)N(Nc3ncc(C(F)(F)F)cc3Cl)C2=O)cc1,7.1%,9.53µM*,0.3%,8.1%,4.8%,-2.3%
Clc1ccc(CCNC(c2nnc(-c3ccccc3)o2)c2ccccc2Cl)cc1 (centres undefined),·,-18.4%,·,·,·,·
CC(=O)c1cccc(NC(=O)c2sc(-n3nc(C)c(CCC(C)C)c3C)nc2C)c1,·,-6.3%,·,·,·,·
COc1ccc2oc(C(=O)NNC(=O)c3ccc(F)cc3)c(C)c2c1,·,?,?,19.7%,22.0%,24.8%
O=C(COc1ccc(Br)cc1Cl)c1ccc[nH]1,?,19µM*,12.0%,?,?,3.98µM*
CCC1CCC(C(=O)NC(C(=O)NCCN(CC(C)C)CC(C)C)C(C)C)CC1 (centres undefined),-1.4%,2.3%,·,·,·,·
O=C(COC(=O)c1ccccn1)Nc1nc(-c2ccccc2)cs1,·,?,23.9%,?,0.1%,21.0%
COc1ccc(CNC(=O)Nc2cccs2)cc1OC,2.3%,-1.2%,0.5%,-1.0%,-0.1%,-1.0%
Cc1[nH]n(-c2ccccc2)c(=O)c1C=NCc1ccco1,11.2µM*,9.53µM*,16.4µM*,0.2%,3.55µM*,1.78µM*
CCCCC1=CC2=C(OC(C)=O)C(=O)C(C)(OC(=O)C3CCCC3)C(=O)C2=CO1 (centres undefined),12.2%,·,·,·,·,·
Cn1nnnc1SCC(=O)Nc1nc2c(F)c(F)c(F)cc2s1,·,·,-1.2%,17.5%,·,·
O=C(CSc1nnc(NC(=O)c2ccccc2)s1)NCC1CCCO1 (centres undefined),·,4.26µM*,?,25.0%,3.55µM*,2.82µM*
SMILES,SMN2 splice enh,FLuc counter,ELG1 genotoxic,p53 reactivator,NPC1 promoter act,Rab9 promoter act
COc1cc(C(=O)Nc2ccc(C)c(S(=O)(=O)N(C)C)c2)ccc1OCC(=O)N1CCOCC1,·,3.01µM*,3.0%,2.4%,12.8%,28.6%
CC(Oc1ccc2c3c(c(=O)oc2c1)CCCC3)C(=O)NCc1cccnc1 (centres undefined),·,0.3%,0.7%,-4.8%,-0.4%,-4.0%
CCOC(=O)C(=O)Nc1ccc(OCc2ccccc2)cc1,·,?,0.4%,-5.8%,-3.2%,-2.8%
CC1(C)Oc2ccc(NC(=O)c3ccco3)cc2O1,12.6µM*,6.01µM*,?,11.9%,1µM*,2.51µM*
O=C(NNC1=NS(=O)(=O)c2ccccc21)c1ccccc1,·,4.78µM*,6.3%,1.2%,28.7%,24.7%
CC1CC(C)CN(S(=O)(=O)c2ccc(NC(=O)c3ccc(=O)[nH]c3)cc2)C1 (centres undefined),·,2.6%,15.1%,0.9%,-25.9%,-16.9%
COc1cccc(C2=CC(c3ccccc3F)n3ncc(C(=O)Nc4ccc(F)cc4)c3N2)c1 (centres undefined),·,-6.1%,·,·,·,·
O=C(NCCNc1ccccc1[N+](=O)[O-])c1cc(F)c(F)cc1Cl,·,19µM*,?,?,?,?
COc1ccc(CCC(=O)NCCc2csc(-c3cccc(F)c3)n2)cc1,·,-17.0%,·,·,·,·
O=C(c1ccccc1)c1cc(-c2ccccc2)on1,?,0.213µM*,2.06µM*,?,0.562µM*,0.631µM*
Cc1ccccc1N1CCN(C2=NC(=O)/C(=C\c3cccs3)S2)CC1,?,9.53µM*,1.0%,?,-0.6%,11.0%
O=C(Nc1ccccc1Br)C(Cc1ccccc1)NS(=O)(=O)c1cccc2nsnc12 (centres undefined),4.3%,2.5%,·,·,·,·
Cc1ccc(C(=O)N/N=C\c2cccc(OC(=O)c3cccc(F)c3)c2)cn1,·,8.49µM*,17.8%,?,4.3%,-0.6%
O=C(Nc1ccc2c(c1)OCCO2)c1ccco1,10µM*,8.49µM*,3.66µM*,?,2µM*,2.24µM*
Cc1[nH]n2c(=O)cc(-c3ccc(Cl)cc3)nc2c1-c1ccccc1,-60.8%,?,·,·,·,·
Cn1cccc1/C=C1\CCC/C(=C\c2cccn2C)C1=O,?,6.01µM*,1.84µM*,?,1.26µM*,0.891µM*
Cc1cc(C(=O)Nc2ccccc2C(=O)O)c(C)o1,·,23.9µM*,2.7%,16.7%,-1.8%,1.2%
O=C(CSc1ccc(F)cc1)Nc1ccc(Br)cc1,?,13.5µM*,?,?,?,2.82µM*
Cc1cc(C(=O)NNS(=O)(=O)c2cc(C(=O)O)ccc2Cl)c(C)n1-c1ccccc1,·,23.9µM*,0.3%,0.3%,-1.5%,-6.7%
COc1ccc(N/C=C/C(=O)c2ccccc2)cc1,·,0.12µM*,0.411µM*,-3.4%,0.316µM*,0.126µM*
O=c1oc2ccccc2cc1O,-5.3%,·,·,·,·,·
CCOc1ccc(S(=O)(=O)N2CCN(Cc3nc4ccc(C)cc4o3)CC2)cc1,·,-13.1%,·,·,·,·
Cc1sc(NC(=O)c2ccco2)nc1-c1ccccc1,4.47µM*,2.13µM*,?,?,3.55µM*,1.58µM*
